Screens deposited in PubChem BioAssay by National Center for Advancing Translational Sciences (NCATS).
Sampled rows, rich in hits. Any-hit rate of the full collection: about 7.9%.
HCMV antiviral – human cytomegalovirus inhibition. HFF cells, HCMV-luciferase reporter, 72 h; hits give low values. activity change, negative = inhibition, % at 57.5 µM. 410,000 compounds, 4.5% hits; in the data active = activity change below about -60%; inconclusive = no clear call, values can overlap the other calls; inactive = above about -39%
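After 16 h attachment at 37C, HFF cells received test compound and HCMV-luciferase (1 PFU/cell); reporter luminescence read 72 h later, data normalized against buffer-only and known inhibitor Salinomycin.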
HCV inhibitor – inhibitors of hepatitis C virus infection | Huh7.5.1 HCVcc-Cre infection, luciferase reporter, 44 h | Potency, µM (highest dose often 41.8 µM), most hits filed as inhibitors | 340,000 compounds, 3.4% hits; active = well fitted inhibition curve with a large enough effect; inconclusive = small, poorly fitted or top-dose-only effect, or another doubt; inactive = no such curve, though single readings can be large or run the other way
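Luciferase read-out (15 sec integration) after a 15 min room-temperature substrate step quantifies HCVcc-Cre infection. Cells, 1,000 per well, had compound added 4 h post-plating, then virus at ~0.5 moi, and were cultured 44 h.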
MARV entry inh – inhibitors of Marburg virus binding or cell entry; 300,000 compounds, 1.8% hits; Marburg virus pseudotyped entry inhibition, cell reporter; Potency, µM (highest dose often 37.8 µM), hits mostly inhibitors; calls by dose curve; tested in HEK293 cells
FMDV antiviral – foot and mouth disease virus antiviral activity. 410,000 compounds, 1.2% hits. FMDV antiviral cell-based qHTS. Potency, µM (highest dose often 57.9 µM), most hits filed as inhibitors; calls by dose curve; tested in HEK293T cells; note: read-out not given here; nearly all actives have a fitted effect of over 45% in size
LASV entry inh – inhibitors of Lassa virus binding or cell entry | 300,000 compounds, 1.2% hits | AID 540256 | Potency, µM (highest dose often 37.9 µM), usual class: inhibitors | Lassa virus pseudotype entry inhibition, cell reporter; calls by dose curve; tested in HEK293 cells; note: nearly all actives have a fitted effect of over 50% in size
Numbers stand for hits; n = inactive; u = inconclusive; x = no result shown; [ ] = another dose, or the depositor's remark.

SMILES	HCMV antiviral	HCV inhibitor	MARV entry inh	FMDV antiviral	LASV entry inh
Cc1ccc(-n2c(C)cc(C(=O)CN3CCOCC3)c2C)cc1C	n	n	n	n	u
CC1(C)NC(C)(C)/C(=C\c2cccs2)C(=O)C1=O	n	n	13µM	n	n
CC(=O)Oc1ccccc1[C@@H]1OCCN1C(C)=O	x	x	n	x	x
CC(NC(=O)Cc1ccc(-c2ccccc2)cc1)c1ccccc1 (centres undefined)	n	14µM	n	n	u
COc1ccc(N(C(=O)c2snc(C(N)=O)c2N)C(C(=O)NCc2ccccc2)c2ccc(O)cc2)cc1 (centres undefined)	n	u	n	n	0.73µM
C/C=C\c1ccccc1OCc1ccc(C(=O)O)o1	x	x	n	x	x
CN(C)C=Nc1c(C(=O)c2ccccc2)sc2nccc(N(C)C)c12	-75	u	n	n	n
CCc1ccc(NC(=O)c2nc(S(=O)(=O)Cc3ccccc3)ncc2Cl)cc1	-100	x	x	x	x
Cc1cccc(-n2c(/C=C\c3cccc(Br)c3)nc3ccccc3c2=O)c1	n	x	x	u	n
CC(=O)OC(C)(C)/C=C/C(=O)C(C)(O)C1[C@H](O)C[C@@]2(C)C3CC=C4C(CC[C@@H](O)C4(C)C)[C@]3(CO)C(=O)C[C@]12C (some centres undefined)	-101	u	0.25µM	18µM	u
O=C(Cc1ccc(-c2ccccc2)cc1)NNC(=S)NCc1ccco1	n	11µM	n	n	u
C#CCNc1ccc2c(c1)OC[C@H](C)NS2(=O)=O	x	x	x	x	n
CC(=O)c1cnc(N(C)C)s1	n	n	n	n	n
NCCc1c(-c2ccccc2)n(-c2ccccc2)c2ccccc12	n	11µM	13µM	n	n
CCOC(=O)c1ccc(NC(=O)c2nc(S(=O)(=O)Cc3ccccc3)ncc2Cl)cc1	-99	10µM	11µM	35µM	u
CCOC(=O)C1=C(NC(=S)NC(=O)c2ccccc2)c2ccccc2CC12CCCC2	-99	u	3.7µM	u	2.6µM
Cc1nn(-c2cccc(Cl)c2)nc1C(=O)Nc1cccc(C(=O)NC2CC2)c1	n	10µM	x	u	x
CC(C)N(C(=O)CSc1nc(Cc2ccccc2)nc2ccccc12)C(C)C	n	u	x	n	x
CN(c1ccccc1)P(=O)(N1CC1)N1CC1	n	n	n	n	n
COC(=O)C(C)Oc1cc(C)cc2oc(=O)c3c(c12)CCCC3 (centres undefined)	n	u	n	n	n
CC(=O)C1=NN(c2ccccc2)C(c2ccc3c(c2)OCO3)N1c1ccccc1 (centres undefined)	u	u	n	n	n
COc1ccc(CNS(=O)(=O)c2ccc(-c3cc(C(F)(F)F)on3)s2)cc1OC	n	x	x	n	n
COC(=O)c1ccc(NC(=O)c2cc(=O)c3ccc(C)cc3o2)cc1	n	x	n	n	n
COc1ccccc1C(=O)N[C@@H]1c2ccccc2C2(CCN(Cc3cccnc3)CC2)[C@H]1O	x	x	x	n	x
Cc1cccc(C(=O)Nc2cccc3cccnc23)c1	n	n	x	n	x
SMILES	HCMV antiviral	HCV inhibitor	MARV entry inh	FMDV antiviral	LASV entry inh
OC1(c2ccc(F)cc2)CCNC1 (centres undefined)	-66	n	n	n	n
CC(OC(=O)C1=COCCO1)C(=O)Nc1ccc(Cl)cn1 (centres undefined)	n	n	n	n	n
COc1ccc(N(C)C(=O)Cn2cc(S(=O)(=O)N3CCN(c4ccccc4F)CC3)c3ccccc3c2=O)c(OC)c1	n	x	u	n	n
CCOC(=O)c1c(-c2ccccc2)csc1NC(=S)N(CC)CC	n	u	u	u	n
CC(C)NC(=O)CSc1nc(Cc2cccs2)nc2ccccc12	-81	n	n	x	n
O=C(OCC1OC(OC(=O)c2cc(O)c(O)c(OC(=O)c3cc(O)c(O)c(O)c3)c2)[C@@H](OC(=O)c2cc(O)c(O)c(OC(=O)c3cc(O)c(O)c(O)c3)c2)C(OC(=O)c2cc(O)c(O)c(OC(=O)c3cc(O)c(O)c(O)c3)c2)C1OC(=O)c1cc(O)c(O)c(OC(=O)c2cc(O)c(O)c(O)c2)c1)c1cc(O)c(O)c(OC(=O)c2cc(O)c(O)c(O)c2)c1 (some centres undefined)	x	x	0.35µM	x	11µM
CCc1cccc(C)c1NC(=O)c1cn2c3c(ccc(Cl)c3c1=O)OC(C)C2 (centres undefined)	n	x	x	n	n
O=C/C(=C\Nc1ccc(C(=O)N2CCOCC2)cc1)c1nc2ccccc2o1	n	n	n	n	n
Cc1ccc(-n2nc(C)c(C(=O)Nc3cccc(C(=O)NC4CC4)c3)n2)c(C)c1	u	11.2µM	x	28.2µM	x
COc1ccc(CNC(=O)C(=O)NCC(c2cccs2)S(=O)(=O)c2cccs2)cc1 (centres undefined)	n	x	x	u	n
Nc1nnc(P(c2ccccc2)c2ccccc2)s1	-64	n	x	n	x
CO/N=C(\C(=O)N[C@@H]1C(=O)N2C(C(=O)O)=C(CSc3nc(=O)c(O)nn3C)CS[C@H]12)c1csc(N)n1	x	x	x	n	x
CC(C)(C)c1ccc(-n2ncc3c2CCCC3NC(=O)c2cnccn2)cc1 (centres undefined)	-63.2	4.47µM	u	n	u
O=C(N/N=C/c1c[nH]c2ccccc12)c1cc(-c2ccccc2)n[nH]1	n	u	n	n	n
Cn1cc(C(=O)c2ccc(Cl)cc2Cl)cc1C(=O)N/N=C(\N)COc1ccc(Cl)cc1	n	13µM	u	u	u
COC(=O)C1=C(c2cccc3c2S(=O)(=O)c2ccccc2-3)C[C@@H]2CC[C@H]1N2C(=O)N1CCc2cc(OC)c(OC)cc2C1	n	10µM	x	n	x
CCN(CC)S(=O)(=O)c1ccc2c(c1)c(=O)c(C(=O)NCc1ccccc1Cl)cn2C	-65	x	u	n	n
CC(=O)Nc1cccc(-n2cc3c(c2-c2ccccc2Cl)c(=O)n(C)c(=O)n3C)c1	n	x	u	n	u
O=C(Nc1ccccc1C(=O)NCCc1ccccc1)c1cnccn1	n	n	u	n	n
CC(=O)N(C)CC#CCN1CCCC(CO)C1 (centres undefined)	-61	x	x	n	x
O=C(N/N=C/c1c[nH]c2ccccc12)c1ccc(Br)cc1	n	n	u	n	n
CC1CCN(C2=NC(=O)/C(=C/c3cn(-c4ccccc4)nc3-c3cccc(S(=O)(=O)N(C)C)c3)S2)CC1	-62	u	u	n	n
O=c1ccc(S(=O)(=O)N2CCCC2)cn1Cc1ccc(Cl)cc1Cl	n	6.3µM	x	u	x
Cc1cccc(C(=O)Nc2cccc(C(=O)NC3CCCC3)c2)c1	n	u	x	n	x
Cc1[nH]c2ccccc2c1/C=C/c1nc2ccccc2c(=O)n1-c1cccc([N+](=O)[O-])c1	-86	n	u	n	u
Cc1nn(-c2ccccc2)c2sc(C(=O)NC3CC3)cc12	n	13µM	n	n	u
CC(NC(=O)COC(=O)Cc1ccc(Cl)cc1)c1ccccc1 (centres undefined)	n	n	n	n	n
O=C1[C@H]2[C@H]3[C@H](O)[C@H](O)C/C(=N\OCc4ccccc4)[C@H]3CC[C@H]2C(=O)N1C1CCCCC1	x	x	n	x	x
